Consider 9 sequences from publication PMC8384837, “Expanding the binding specificity for RNA recognition by a PUF domain”.

Changes are numbered by the printed parent chain.

Common to all, as to assay: yeast three-hybrid, YBZ-1, SC-Leu-His + 0.5 mM 3-AT, 4 days
What all share (settings): tags: N-Gal4 AD-HA kept; label: inside an RPR1-promoter hybrid RNA with tandem MS2 sites; ssRNA

One experiment addresses PUM1 PUF domain R5-KAL (Homo sapiens, UniProt Q14671 828-1176, C1007K;R1008A;Q1011L). Put shortly: (§1)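 The interaction score is the log change in variant frequency from input to selection. Scores were computed in log2 with a pseudocount of 1 for absent variants, using Illumina sequencing of PCR-amplified repeat regions. The input came from four days on SC-Leu and the selection from four days on SC-Leu-His + 0.5 mM 3-AT. The cells were strain YBZ-1 (LexA–MS2 coat fusion, HIS3 reporter) co-expressing Pumilio-1 PUF domain libraries and matching RNA elements from a centromeric plasmid.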

In the next experiment the target is T1, PUM1 PUF domain R6-SWQ (Homo sapiens, UniProt Q14671 828-1176, N1043S;Y1044W).
T1 sequence: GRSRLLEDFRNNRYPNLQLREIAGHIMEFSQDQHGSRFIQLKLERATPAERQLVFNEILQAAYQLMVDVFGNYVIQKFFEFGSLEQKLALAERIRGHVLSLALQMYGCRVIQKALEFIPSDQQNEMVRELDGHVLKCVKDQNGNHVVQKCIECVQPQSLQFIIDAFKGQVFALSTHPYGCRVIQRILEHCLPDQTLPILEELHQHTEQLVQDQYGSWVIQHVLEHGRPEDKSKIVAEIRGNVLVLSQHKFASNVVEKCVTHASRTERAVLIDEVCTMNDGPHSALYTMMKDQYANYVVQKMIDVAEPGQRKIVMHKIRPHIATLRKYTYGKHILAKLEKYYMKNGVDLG
Put shortly:
as §1

For a further experiment, the target named is T2, PUM1 PUF domain R6-RWR (Homo sapiens, UniProt Q14671 828-1176, N1043R;Y1044W;Q1047R).
T2 sequence: T1 sequence with S216R, Q220R
In a few lines: as §1

The next experiment concerns the target PUM1 PUF domain R2-VYP (Homo sapiens, UniProt Q14671 828-1176, N899V;Q903P). In a few lines:
as §1

The next experiment deals with PUM1 PUF domain R7-CCR (Homo sapiens, UniProt Q14671 828-1176, S1079C;N1080C;E1083R). In a few lines: as §1
For another experiment, the target named is PUM1 PUF domain R4-PHQ (Homo sapiens, UniProt Q14671 828-1176, N971P). In a few lines: as §1
For another experiment, the target named is PUM1 PUF domain R4-WGW (Homo sapiens, UniProt Q14671 828-1176, N971W;H972G;Q975W). In a few lines: as §1
Another experiment addresses PUM1 PUF domain R4-FNL (Homo sapiens, UniProt Q14671 828-1176, N971F;H972N;Q975L). In a few lines: as §1
Another experiment addresses PUM1 PUF domain R4-AWP (Homo sapiens, UniProt Q14671 828-1176, N971A;H972W;Q975P). Put shortly:
as §1

Another experiment addresses PUM1 PUF domain R5-NIA (Homo sapiens, UniProt Q14671 828-1176, C1007N;R1008I;Q1011A). Put shortly:
as §1

In a further experiment the target is PUM1 PUF domain R1-KKT (Homo sapiens, UniProt Q14671 828-1176, S863K;R864K;Q867T). In a few lines: as §1
Another experiment deals with PUM1 PUF domain R8-TRR (Homo sapiens, UniProt Q14671 828-1176, N1122T;Y1123R;Q1126R). Put shortly: as §1
The next experiment has as its target PUM1 PUF domain R3-PRE (Homo sapiens, UniProt Q14671 828-1176, C935P;Q939E). Put shortly: as §1
A further experiment deals with PUM1 PUF domain R3-GHG (Homo sapiens, UniProt Q14671 828-1176, C935G;R936H;Q939G). In a few lines: as §1

Take “GGCUAGAACUAGUGGAUCCCCCGGCGCCCGGCGGCUCGAGCCCGGGUAAGUGUCAAUAGUCUGCAUGCCGCCGGGCGCCAUGCCUGCAGGUCGACUCUAGAAAACAUG”: the binding signal in the experiment with PUM1 PUF domain R5-KAL is 3.48 log2 enrichment (interaction score). “GGCUAGAACUAGUGGAUCCCCCGGCGCCCGGCGGCUCGAGCCCGGGUAAGUGAAAAUAGUCUGCAUGCCGCCGGGCGCCAUGCCUGCAGGUCGACUCUAGAAAACAUG”: the binding signal was 2.27 log2 enrichment (interaction score) in the experiment with PUM1 PUF domain R6-SWQ and 4.83 log2 enrichment (interaction score) in the experiment with PUM1 PUF domain R6-RWR. In the case of “GGCUAGAACUAGUGGAUCCCCCGGCGCCCGGCGGCUCGAGCCCGGGUAAGUGUAAAAAGUCUGCAUGCCGCCGGGCGCCAUGCCUGCAGGUCGACUCUAGAAAACAUG”, in the experiment with PUM1 PUF domain R2-VYP, the binding signal is 3.97 log2 enrichment (interaction score). On to “GGCUAGAACUAGUGGAUCCCCCGGCGCCCGGCGGCUCGAGCCCGGGUAAGUCUAAAUAGUCUGCAUGCCGCCGGGCGCCAUGCCUGCAGGUCGACUCUAGAAAACAUG”, for which, in the experiment with PUM1 PUF domain R7-CCR, the binding signal was 3.07 log2 enrichment (interaction score). As to “GGCUAGAACUAGUGGAUCCCCCGGCGCCCGGCGGCUCGAGCCCGGGUAAGUGUAUAUAGUCUGCAUGCCGCCGGGCGCCAUGCCUGCAGGUCGACUCUAGAAAACAUG”, the binding signal with PUM1 PUF domain R4-PHQ was 7.3 log2 enrichment (interaction score); with PUM1 PUF domain R4-WGW it was 3.62 log2 enrichment (interaction score); with PUM1 PUF domain R4-FNL, 3.56 log2 enrichment (interaction score); with PUM1 PUF domain R4-AWP it was 6.43 log2 enrichment (interaction score). Take “GGCUAGAACUAGUGGAUCCCCCGGCGCCCGGCGGCUCGAGCCCGGGUAAGUGUUAAUAGUCUGCAUGCCGCCGGGCGCCAUGCCUGCAGGUCGACUCUAGAAAACAUG”: the binding signal is 3.43 log2 enrichment (interaction score) in the experiment with PUM1 PUF domain R5-KAL and 4.96 log2 enrichment (interaction score) with PUM1 PUF domain R5-NIA. “GGCUAGAACUAGUGGAUCCCCCGGCGCCCGGCGGCUCGAGCCCGGGUAAGUGUAAAUCGUCUGCAUGCCGCCGGGCGCCAUGCCUGCAGGUCGACUCUAGAAAACAUG”: the binding signal with PUM1 PUF domain R1-KKT is 3.84 log2 enrichment (interaction score). For the sequence “GGCUAGAACUAGUGGAUCCCCCGGCGCCCGGCGGCUCGAGCCCGGGUAAGCGUAAAUAGUCUGCAUGCCGCCGGGCGCCAUGCCUGCAGGUCGACUCUAGAAAACAUG”, in the experiment with PUM1 PUF domain R8-TRR, the binding signal was 2.73 log2 enrichment (interaction score). “GGCUAGAACUAGUGGAUCCCCCGGCGCCCGGCGGCUCGAGCCCGGGUAAGUGUAAGUAGUCUGCAUGCCGCCGGGCGCCAUGCCUGCAGGUCGACUCUAGAAAACAUG”: the binding signal is 4.92 log2 enrichment (interaction score) with PUM1 PUF domain R3-PRE and 1.95 log2 enrichment (interaction score) with PUM1 PUF domain R3-GHG.
